# From PubChem
# ELG1 DNA repair: inhibitors of ELG1-dependent DNA repair in HEK293T cells. HEK293T ELG1-luciferase reporter, luminescence, 16 h; DNA damage induced by 5-fluorouridine. 330,000 compounds, 2.3% hits. Potency, µM (doses to about 46.1 µM), without a hit: at the top dose activity change, negative = inhibition, actives largely listed as inhibitors; further: on the % scale 0 is the no-effect control and ±100 the full control effect; nearly all actives have a fitted effect of over 55% in size
#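 Cells (2,000 per well) received 5-fluorouridine plus test compound or DMSO and were incubated 16 hr at 37 °C, 5% CO2. Luciferase activity was read by luminescence 30 min after ONE-Glo addition; signal suppression marked inhibition of damage-induced ELG1 function.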
# FLuc counter: firefly luciferase modulation, counter-screen for miR-21 project | P08659 | purified FLuc, Km substrates, luminescence inhibition | Potency, µM (series often up to 57.5 µM), for inactives: at the top dose activity change, negative = inhibition, hits mostly inhibitors | 360,000 compounds, 6.9% hits | AID 588342;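 further: plate controls were vehicle for no effect and reference inhibitor for full effect; nearly all actives have a fitted effect of over 55% in size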
# Target sequence (P08659 whole entry, looked up): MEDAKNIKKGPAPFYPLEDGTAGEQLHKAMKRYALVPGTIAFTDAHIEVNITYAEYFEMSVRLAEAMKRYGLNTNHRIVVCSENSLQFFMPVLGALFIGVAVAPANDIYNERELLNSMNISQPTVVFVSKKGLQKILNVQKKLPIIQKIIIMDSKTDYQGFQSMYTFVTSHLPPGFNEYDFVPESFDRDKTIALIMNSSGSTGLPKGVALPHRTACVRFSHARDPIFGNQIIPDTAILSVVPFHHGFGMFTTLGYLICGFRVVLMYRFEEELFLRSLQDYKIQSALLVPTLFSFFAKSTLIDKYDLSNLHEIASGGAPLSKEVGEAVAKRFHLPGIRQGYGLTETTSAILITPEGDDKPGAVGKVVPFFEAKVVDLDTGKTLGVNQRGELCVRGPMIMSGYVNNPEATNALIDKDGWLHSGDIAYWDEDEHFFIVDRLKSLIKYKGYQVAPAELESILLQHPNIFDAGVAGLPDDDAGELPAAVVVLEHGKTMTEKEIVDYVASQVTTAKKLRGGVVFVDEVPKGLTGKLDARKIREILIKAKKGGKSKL
#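 Purified P. pyralis luciferase, 10 nM final, with Km-level 10 uM D-luciferin and 10 uM ATP in 50 mM Tris acetate pH 7.5, 10 mM Mg acetate, 0.01% Tween-20, 0.05% BSA; 6-point qHTS titration about 60 µM downward; luminescence read.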
# ELG1 genotox: genotoxicity induction in ELG1-luciferase HEK293T cells | HEK293T ELG1-luciferase reporter, luminescence, 16 h | 330,000 compounds, 1.3% hits | Potency, µM (series often up to 46 µM), inactives show at the top dose activity change, positive = activation, most hits filed as activators | AID 504466; further: % of control where 0% means no effect; nearly all actives have a fitted effect of over 60% in size
#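 Quantitative HTS format in 1536-well plates. HEK293T ELG1-luciferase reporter cells receive test compound and are incubated 16 hr at 37 °C, 5% CO2; ONE-Glo added, 30 min room temperature, then luminescence read.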
# Rab9 prom act: Rab9 promoter activation; Huh7 Rab9 promoter-luciferase reporter, luminescence, 24 h; Potency, µM (doses to about 9.22 µM), for inactives: top-dose activation, negative = inhibition, most hits filed as activators; 320,000 compounds, 2.8% hits; AID 485297; further: % of control where 0% means no effect; nearly all actives have a fitted effect of over 60% in size
#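 Stable Rab9-luc Huh7, 1500 cells/well, 2 h settle; cmpd in DMSO, 24 h, 37 °C/5% CO2; luciferase reagent 10 min RT; luminescence.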
# NPC1 prom act: activates the NPC1 promoter. Huh7 NPC1 promoter luciferase reporter, 24 h. Potency, µM (highest dose often 9.22 µM), for the others: at the highest dose activation, hits mostly activators. 320,000 compounds, 2.4% hits. AID 485313; further: % of control where 0% means no effect; nearly all actives have a fitted effect of over 60% in size
#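 Compounds in DMSO were transferred onto Huh7 NPC1-luciferase reporter cells pre-incubated 2 h; after 24 h at 37 °C, Amplite reagent was dispensed and luminescence recorded 10 min later.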
# SMN2 splice enh: increases expression of the SMN2 splice variant; 210,000 compounds, 2.8% hits; Potency, µM (titrated, usually from 46.1 µM), for inactives: top-dose activity change, positive = activation, hits mostly activators; AID 1458; HEK293 SMN2-luciferase splicing reporter, luminescence, 30-36 h; further: % of control where 0% means no effect; nearly all actives have a fitted effect of over 55% in size
#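 qHTS luciferase splicing reporter: luminescence rises when SMN2 exon 7 is included in transfected HEK293 cells. Compound exposure lasted 30-36 h at 37C, with 4.5 mM final sodium butyrate as control, followed by a ONE-Glo read.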
# The depositor's hits bear a star; ? = inconclusive; . = not tested or not shown; [ ] = remark or other dose. Only some compounds are listed: those with a hit (about 9.2% of all), similar ones and a draw of the others. The call rests on the fitted dose curve; in most records, active means well fitted curve in the direction sought with a large enough effect; inconclusive means small, poorly fitted or top-dose-only effect, or another doubt; inactive means no such curve, though single readings can be large; an effect the other way counts as inactive or inconclusive. Potency means the concentration at half of the fitted maximal effect.
SMILES,ELG1 DNA repair,FLuc counter,ELG1 genotox,Rab9 prom act,NPC1 prom act,SMN2 splice enh
Cc1cc2nc(-c3ccc[nH]c3=O)[nH]c2cc1C,?,0.34µM*,?,0.5µM*,?,.
Nc1nonc1C(=O)N/N=C/c1cccc([N+](=O)[O-])c1,21%,12µM*,1%,-6%,-2%,7%
COc1cccc(CNC(=O)CCCn2ccc3cc(S(=O)(=O)N4CCCC4)ccc32)c1,23µM*,-8%,-10%,-5%,-1%,.
COc1ccc(C(=O)NC(C)c2nnc(SCC(=O)NC3CCCC3)n2C)cc1 (stereo not given),11%,-1%,1%,-1%,-2%,.
O=c1cc(-c2cccc(O)c2)oc2ccc(O)cc12,.,.,.,.,.,14µM*
Cc1nc(N)sc1-c1csc(Nc2ccccn2)n1,?,6.7µM*,?,1.6µM*,2.2µM*,8.9µM*
Cc1ccc(/C=C/C(=O)N2CCN(S(=O)(=O)/C=C/c3ccccc3)CC2)o1,-23%,-7%,-2%,-3%,-8%,.
CC(C)CC(=O)NCC(c1ccc2c(c1)OCO2)N1CCN(c2ccccc2)CC1 (stereo not given),.,-2%,.,.,.,.
CC(C)(C)C(=O)NCCCc1nc2ccccc2n1CCCOc1ccc(Cl)cc1,23µM*,1%,-18%,-8%,-1%,-37%
COc1ccc(CNC(=O)/C=C/c2cc([N+](=O)[O-])ccc2OC(F)F)cc1,-24%,3%,-1%,1%,-2%,-6%
COc1ccc(C(=O)NC2CCCc3c2cnn3-c2ccc(C)c(C)c2)c(OC)c1OC (stereo not given),18µM*,0%,-6%,-5%,-2%,.
COc1cccc([C@@H]2Oc3ccc(OC)cc3C[C@H]2OC(=O)Nc2cc(OC)c(OC)c(OC)c2)c1,.,.,.,.,.,4%
O=Cc1ccc(OCc2cccc(C(F)(F)F)c2)cc1O,8%,?,0%,6%,1%,24%
Cc1ccc(NC(=O)c2cnccn2)cc1,?,?,?,3.2µM*,2.5µM*,6.3µM*
O=C1/C(=C/c2ccco2)CCc2ccccc21,?,2.1µM*,7.3µM*,?,4µM*,?
CC1=CC(=O)O[C@@H]1[C@@]1(C)C[C@H]2OC(=O)C[C@H]3[C@@H](C)C(=O)C(O)=C1[C@@]23CO,18µM*,-6%,-48%,-13%,-18%,.
CCOc1ccc(-c2csc(-c3nc(-c4ccc(Br)s4)cs3)n2)cc1,.,3%,.,.,.,2%
CNC(=O)NC(=O)CN1C(=O)NC2(CCOc3ccccc32)C1=O (stereo not given),11%,3%,-12%,2%,5%,.
COC(=O)[C@]1(Cc2ccccc2)N[C@H](CN(C)C(C)=O)[C@@H]2C(=O)N(Cc3ccccc3)C(=O)[C@@H]21,8%,.,3%,.,.,.
CC(C)c1ccc(NC(=S)NCc2cccs2)cc1,?,15µM*,?,20%,24%,17%
Cc1nc(NC(=O)c2ccco2)sc1-c1csc(Nc2ccc(Cl)cc2Cl)n1,13µM*,?,-7%,-2%,-2%,-2%
O=C(COC(=O)Cn1cnc2ccccc2c1=O)Nc1cc(Cl)ccc1[N+](=O)[O-],1%,0%,-2%,-4%,1%,17%
COC(=O)Nc1ccc(SCC(=O)c2ccc(Cl)cc2)cc1,7%,-1%,1%,-4%,0%,-2%
Cc1occc1C(=O)Nc1cc(S(=O)(=O)N2CCOCC2)ccc1OC(C)C,-21%,0%,0%,-1%,-3%,.
COc1ccc(/C=N/NC(=O)c2cccc(NC(C)=O)c2)c(OC)c1,4%,-17%,0%,3%,1%,-6%
O=C(Nc1ccc(N2CCN(C(=O)c3cccs3)CC2)c(Cl)c1)c1cccnc1,6.5µM*,-4%,-14%,-7%,0%,-27%
